NADH enzymes: inhibitors of enzymes used to reach an NAD/NADH endpoint | AID 774 | coupled PK/LDH NADH assays, four targets | IC50, µM (doses to about 10 µM), for the others: at the highest dose inhibition | hit rate 0.02% among 65,000;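 active = single-dose screening hits from any of four coupled enzyme assays that gave an IC50 when retested across doses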;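 note: the DPM-DC format reads NADH fluorescence rather than 340 nm absorbance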
Spn PMK inh: blocks S. pneumoniae phosphomevalonate kinase; hit rate 0.49% among 65,000; inhibition, % at 10 µM; purified PMK, PK/LDH-coupled NADH absorbance 340 nm; AID 539;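 active = top-ranked compounds by inhibition in the single 10 µM screen, taking a fixed number of the strongest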;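 note: 0% = full reaction with DMSO carrier and 100% = background rate without enzyme reaction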
Fluor 339 460: intrinsic fluorescence of library compounds, ex339/em460 – biochemical, MLSMR library, data from DPM-DC assay, artefact control, profiling panel; hit rate 5.5% among 65,000; compound autofluorescence, ex339/em460 nm, NADH buffer; active compounds read high; 1 = no-compound wells, NADH background; fluorescence fold increase at 10 µM; AID 709;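 active = at 10 µM, mean starting fluorescence two-fold or more over control wells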;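 note: signal is the first read of a kinetic run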
MK inhibit: blocks S. pneumoniae mevalonate kinase; purified MK, PK/LDH-coupled NADH absorbance 340 nm; inhibition, % at 10 µM; hit rate 0.48% among 65,000; AID 555;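 active = ranked among the strongest by inhibition in the single 10 µM screen, a fixed top-ranked set picked for dose follow-up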
Spn DPM-DC inh: inhibitors of Streptococcus pneumoniae diphosphomevalonate decarboxylase | purified DPM-DC, PK/LDH coupled NADH fluorescence | calls only at 10 µM | hit rate 0.49% among 65,000;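 active = the 320 compounds with the highest percent inhibition in the single-dose primary screen, excluding strongly autofluorescent ones, cut at about 32% in these data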;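 note: kinetic rate of NADH fluorescence loss reporting ADP formed by the decarboxylase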
A340 absorber: absorbance at 340 nm; compound absorbance at 340 nm, fold over control; fold change at 10 µM; 65,000 tested, under 10 active; AID 708;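 active = at 10 µM dose, initial 340 nm absorbance at least 2 fold that of control wells; inactive = change under 2 fold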;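 note: initial absorbance extrapolated from kinetic A340 decline of NADH oxidation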
Active calls of the source: *; i = inactive; . = no result shown; + = active, no number; [ ] = another dose, or the depositor's remark. In the library only some 6.3% were active in any assay of this set; here they are far more common.

SMILES	NADH enzymes	Spn PMK inh	Fluor 339 460	MK inhibit	Spn DPM-DC inh	A340 absorber
O=C1CCCC2=C1C(c1ccncc1)c1c(nc(SCc3ccccc3Cl)[nH]c1=O)N2 (configuration not stated)	11%	6	2.1*	9	i	1
Brc1ccc(OCCOCCN2CCOCC2)cc1	4%	9	1.1	2	i	1
Cc1cccc2cc(CN(Cc3ccco3)S(=O)(=O)c3ccc4c(c3)OCCO4)c(=O)[nH]c12	17%	5	1.4	5	+	1
O=C(O)c1ccc(S(=O)(=O)NC2CCCc3ccccc32)cc1 (configuration not stated)	6%	17	1.1	0	i	1
C=CCn1c(=N)c(C(=O)OCC)cc2c(=O)n3cc(C)ccc3nc21	3%	0	2.1*	5	.	1
CCOC(=O)c1cccc(S(=O)(=O)N(CCO)Cc2cc3cc(OC)c(OC)cc3[nH]c2=O)c1	3%	9	1.3	0	i	1
CCN(CC)C(=O)CSc1ccccc1N	6%	14	1.1	4	i	1
CCOC(=O)N1CCC(NC(=O)c2cccc3c2C(=O)N(CCOC)C3)CC1	5%	4	1.1	10	i	1
COc1ccc(CCNc2oc(-c3ccccc3OC)nc2C#N)cc1	6%	18	3*	16	.	1
COCCCn1c(=N)c(C(=O)NCC2CCCO2)cc2c(=O)n3cccc(C)c3nc21 (configuration not stated)	3%	11	2.9*	11	.	1
O=C(NCc1ccco1)c1cc2cc3ccc(Cl)cc3nc2o1	8%	12	1.8	2	i	1
Cn1c(=O)cc(SCC(=O)NCC2CCCO2)c2ccccc21 (configuration not stated)	5%	16	1.4	0	i	1
O=C(Nc1nnc(-c2cccs2)o1)c1cccc(C(F)(F)F)c1	3%	8	1.1	0	i	1.1
COc1cc2c(C#N)c(N3CCN(c4ccccc4OC)CC3)nc(N)c2c(N)n1	3%	0	2.4*	12	+[fluoresces]	1
Cc1cccn2c(=O)c(C=NCc3ccccc3)c(NCCO)nc12	16%	9	3.6*	12	i	1.1
Cc1ccc(C)c(S(=O)(=O)Nc2ccccc2C(=O)Nc2cc(C)on2)c1	3%	0	2.2*	6	.	1.1
COc1ccc(S(=O)(=O)Nc2ccccc2C(=O)NCc2ccco2)cc1	8%	9	3.6*	6	.	1
Nn1cc(-c2ccccc2)nc1SCC(=O)N1CCN(S(=O)(=O)c2ccc(Cl)cc2)CC1	8%	11	1	13	i	0.98
N#Cc1nc(-c2ccc(OCc3ccccc3)cc2)oc1NCc1cccnc1	10%	13	1.8	10	i	1
O=c1c(-c2ccccc2)coc2c(CN3CCCC3)c(O)ccc12	10%	11	3.9*	8	.	1.1
O=C(NCCN1CCN(c2ccccc2F)CC1)c1cccn2c(=O)c3ccccc3nc12	12%	18	3.1*	2	i	0.99
Cc1cc(S(=O)(=O)N(Cc2ccc3c(c2)OCO3)CC2CCCO2)ccc1-n1cnnn1 (configuration not stated)	3%	10	1.1	0	i	1
COc1ccccc1-c1ccc(C(=O)O)o1	9%	12	3.3*	0	i	1
Cc1ccc(C2C3=C(CC(C)(C)CC3=O)Nc3n[nH]c(C)c32)cc1 (configuration not stated)	7%	12	4.9*	1	.	1.1
O=C(COC(=O)c1cc(-c2cccs2)nc2ccccc12)NCc1ccco1	9%	15	4.9*	2	.	1
SMILES	NADH enzymes	Spn PMK inh	Fluor 339 460	MK inhibit	Spn DPM-DC inh	A340 absorber
CCOCCCn1c(=NC(C)=O)c(C(=O)OCC)cc2c(=O)n3ccccc3nc21	3%	8	2.9*	0	.	1
CC(=O)Nc1ccc2c(c1)C(=O)N(C1CCCCC1)C2=O	8%	9	3.8*	7	.	1
CCCc1c(C)c2ccc(OCC(C)=O)cc2oc1=O	6%	6	5.1*	6	.	1.1
CC1(C)Cc2c(C#N)c(NCCN3CCOCC3)nc(-c3ccco3)c2CO1	3%	10	1.4	0	i	0.98
CCOC(=O)c1cnc(SCC(=O)N2CCN(C(=O)c3ccco3)CC2)nc1N	8%	25*	1.1	0	i	1
CC1(C)Cc2ccccc2-c2nnc(SCC(=O)Nc3nc4ccccc4s3)n21	4%	12	1.1	1	i	1
Cn1c(=O)c2c(SCC(=O)NCC3CCCO3)nc(-c3cccs3)nc2n(C)c1=O (configuration not stated)	3%	2	2.2*	3	.	1.2
COCCCn1c2nc3ccccc3nc2c2c(=O)n(-c3ccccc3OC)c(C)nc21	11%	6	1.9	8	i	1
CC(OC(=O)c1cc2sccc2n1C)C(=O)NCC1CCCO1 (configuration not stated)	9%	22	1	0	i	1
Cn1nnnc1Sc1ncnc2scc(-c3ccccc3)c12	7%	14	1.1	7	i	0.98
CC1=NN(c2ccccc2)C(=O)C1	5%	0	1	53*	i	1
Nc1cc(N)cc(-c2nc3ccccc3o2)c1	4%	7	1.2	6	i	1
COc1cccc(CNc2nc3nc(C)c(Cl)c(C)n3n2)c1	3%	9	2.3*	3	.	1
O=C(OCn1nnc2ccccc2c1=O)c1cn(-c2ccccc2)nc1-c1cccnc1	7%	21	1.1	0	i	1
CCOc1ccc(CCNC(=O)C2CCCN(c3nn4c(=O)cc(C)nc4s3)C2)cc1 (configuration not stated)	7%	22	1.1	0	i	1
CC(=O)Nc1nc(CC(C)C)cc(-c2ccco2)c1C#N	7%	4	2.3*	10	.	1.1
CSc1nnc(-c2cc3ccccc3cc2O)n1C	3%	0	2.3*	5	.	1.1
COc1ccc(-n2c(C)cc(C(=O)CSc3nnc(-c4ccoc4C)n3C)c2C)cc1	6%	17	1	0	i	1
COc1ccc(Oc2c(C)oc3c(CN(C)C)c(O)ccc3c2=O)cc1	5%	8	3.9*	2	.	1.2
CCOC(=O)c1[nH]c2cc3c(cc2c1NC(=O)CN1CCc2ccccc2C1)OCO3	0%	0	2.3*	0	.	1.1
C=CCOC(=O)COc1ccc2c(C)c(C)c(=O)oc2c1	7%	8	2.1*	6	.	1.1
COc1cccc(CC(NC(C)=O)C(=O)NC2CCN(c3nc(C)cc(C)c3C#N)CC2)c1OC (configuration not stated)	17%	12	3*	9	i	1.1
COC(=O)c1ccc(Oc2nc3ccccc3n3c(C)nnc23)cc1	3%	4	1.1	5	i	1
Cc1cccc(C)c1NC(=O)C(c1ccccc1)N1CCN(C(=O)c2ccco2)CC1 (configuration not stated)	29%	18	1.1	0	+	0.99
N#CCCn1nc(-c2ccccc2)cc1Nc1ccccc1NC(=O)c1cccs1	3%	0	1.1	9	i	1.1
CN(C)CCN(C)Cc1ccc2c(c1)Cc1ccccc1-2	1%	0	1.1	4	i	1

Source: PubChem BioAssay (SRMLSC)
